In ChEMBL document CHEMBL1961873, “Compounds: GSK PKIS; Assays: Nanosyn kinase panel” (2012):

Assays:
[1] = biological target: Death-associated protein kinase 1 (Homo sapiens) (UniProt P53355); conditions: at 1 µM;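 further: each value is a mean inhibition figure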
[2] = biological target: T1, Serine/threonine-protein kinase DCLK2 (Homo sapiens) (UniProt Q8N568); conditions: at 0.1 µM
T1 sequence (whole entry): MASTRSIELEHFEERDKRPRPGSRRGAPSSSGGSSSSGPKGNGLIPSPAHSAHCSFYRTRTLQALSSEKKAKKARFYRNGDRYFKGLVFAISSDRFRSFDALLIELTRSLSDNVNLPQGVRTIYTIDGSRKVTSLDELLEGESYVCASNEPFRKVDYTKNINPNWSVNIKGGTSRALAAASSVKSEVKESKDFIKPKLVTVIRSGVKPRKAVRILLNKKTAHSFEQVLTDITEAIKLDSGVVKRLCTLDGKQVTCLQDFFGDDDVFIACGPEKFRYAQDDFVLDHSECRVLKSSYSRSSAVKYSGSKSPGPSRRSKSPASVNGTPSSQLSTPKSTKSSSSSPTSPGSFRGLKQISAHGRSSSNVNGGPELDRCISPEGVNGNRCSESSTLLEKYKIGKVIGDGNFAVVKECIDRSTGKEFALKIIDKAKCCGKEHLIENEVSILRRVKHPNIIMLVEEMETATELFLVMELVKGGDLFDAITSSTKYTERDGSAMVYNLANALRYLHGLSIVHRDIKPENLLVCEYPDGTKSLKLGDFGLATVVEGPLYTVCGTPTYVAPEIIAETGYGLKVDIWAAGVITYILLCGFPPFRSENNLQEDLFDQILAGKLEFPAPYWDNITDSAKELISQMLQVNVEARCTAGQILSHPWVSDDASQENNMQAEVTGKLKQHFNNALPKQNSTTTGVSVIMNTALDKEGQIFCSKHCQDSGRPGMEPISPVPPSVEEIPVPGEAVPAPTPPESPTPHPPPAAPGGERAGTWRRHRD

[3] = biological target: T1, Serine/threonine-protein kinase DCLK2 (Homo sapiens); conditions: at 1 µM
[4] = biological target: MAP kinase-activated protein kinase 2 (Homo sapiens) (UniProt P49137); conditions: at 0.1 µM
Chain of MAP kinase-activated protein kinase 2 (Homo sapiens) (P49137 whole entry, looked up): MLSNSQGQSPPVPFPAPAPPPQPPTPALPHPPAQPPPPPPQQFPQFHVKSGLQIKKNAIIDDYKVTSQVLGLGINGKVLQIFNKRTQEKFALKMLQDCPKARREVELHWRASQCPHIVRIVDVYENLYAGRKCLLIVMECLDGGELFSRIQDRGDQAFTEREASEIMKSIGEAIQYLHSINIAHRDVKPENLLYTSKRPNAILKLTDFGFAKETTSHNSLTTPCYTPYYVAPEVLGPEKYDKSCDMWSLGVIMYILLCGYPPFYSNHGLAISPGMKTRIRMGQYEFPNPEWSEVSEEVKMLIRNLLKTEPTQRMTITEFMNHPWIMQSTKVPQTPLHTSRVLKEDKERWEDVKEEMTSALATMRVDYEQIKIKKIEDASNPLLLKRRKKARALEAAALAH

[5] = biological target: MAP kinase-activated protein kinase 2 (Homo sapiens) (UniProt P49137); conditions: at 1 µM
[6] = biological target: MAP kinase-activated protein kinase 3 (Homo sapiens) (UniProt Q16644); conditions: at 0.1 µM
Chain of MAP kinase-activated protein kinase 3 (Homo sapiens) (Q16644 whole entry, looked up): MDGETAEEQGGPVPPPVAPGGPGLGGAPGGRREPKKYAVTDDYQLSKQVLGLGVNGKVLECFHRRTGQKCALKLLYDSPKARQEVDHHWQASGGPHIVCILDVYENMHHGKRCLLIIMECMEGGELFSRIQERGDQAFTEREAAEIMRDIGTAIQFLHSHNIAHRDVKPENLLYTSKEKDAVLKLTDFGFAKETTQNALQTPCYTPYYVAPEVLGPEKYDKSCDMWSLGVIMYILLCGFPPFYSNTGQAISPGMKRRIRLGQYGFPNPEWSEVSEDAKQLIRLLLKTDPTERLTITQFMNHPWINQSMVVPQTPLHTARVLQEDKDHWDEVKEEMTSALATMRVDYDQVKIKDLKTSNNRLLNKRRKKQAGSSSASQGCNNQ

[7] = biological target: MAP kinase-activated protein kinase 3 (Homo sapiens) (UniProt Q16644); conditions: at 1 µM
[8] = biological target: Serine/threonine-protein kinase MARK1 (Homo sapiens) (UniProt Q9P0L2); conditions: at 0.1 µM
Chain of Serine/threonine-protein kinase MARK1 (Homo sapiens) (Q9P0L2 whole entry, looked up): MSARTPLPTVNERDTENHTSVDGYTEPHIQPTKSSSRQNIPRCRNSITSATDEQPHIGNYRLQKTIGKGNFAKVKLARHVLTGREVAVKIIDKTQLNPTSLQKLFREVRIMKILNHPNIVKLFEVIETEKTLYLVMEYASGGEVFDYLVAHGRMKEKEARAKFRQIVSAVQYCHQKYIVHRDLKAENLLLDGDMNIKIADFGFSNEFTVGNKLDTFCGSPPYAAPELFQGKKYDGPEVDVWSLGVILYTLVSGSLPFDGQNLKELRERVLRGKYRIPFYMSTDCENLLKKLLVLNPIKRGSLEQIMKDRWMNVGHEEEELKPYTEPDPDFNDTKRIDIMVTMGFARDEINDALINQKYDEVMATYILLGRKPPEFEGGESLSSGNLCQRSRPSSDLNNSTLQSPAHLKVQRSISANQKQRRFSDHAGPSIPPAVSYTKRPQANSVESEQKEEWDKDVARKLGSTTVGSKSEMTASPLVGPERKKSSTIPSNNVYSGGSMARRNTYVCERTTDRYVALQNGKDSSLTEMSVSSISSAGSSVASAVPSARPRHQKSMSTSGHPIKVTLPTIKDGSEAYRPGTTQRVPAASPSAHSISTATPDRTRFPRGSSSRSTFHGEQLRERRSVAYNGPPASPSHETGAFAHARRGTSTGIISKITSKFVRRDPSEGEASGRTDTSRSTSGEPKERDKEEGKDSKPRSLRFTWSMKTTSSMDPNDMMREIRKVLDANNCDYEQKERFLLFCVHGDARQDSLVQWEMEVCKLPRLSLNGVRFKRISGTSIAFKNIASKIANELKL

[9] = biological target: Serine/threonine-protein kinase MARK1 (Homo sapiens) (UniProt Q9P0L2); conditions: at 1 µM
[10] = biological target: MAP/microtubule affinity-regulating kinase 3 (Homo sapiens) (UniProt P27448); conditions: at 0.1 µM
Chain of MAP/microtubule affinity-regulating kinase 3 (Homo sapiens) (P27448 whole entry, looked up): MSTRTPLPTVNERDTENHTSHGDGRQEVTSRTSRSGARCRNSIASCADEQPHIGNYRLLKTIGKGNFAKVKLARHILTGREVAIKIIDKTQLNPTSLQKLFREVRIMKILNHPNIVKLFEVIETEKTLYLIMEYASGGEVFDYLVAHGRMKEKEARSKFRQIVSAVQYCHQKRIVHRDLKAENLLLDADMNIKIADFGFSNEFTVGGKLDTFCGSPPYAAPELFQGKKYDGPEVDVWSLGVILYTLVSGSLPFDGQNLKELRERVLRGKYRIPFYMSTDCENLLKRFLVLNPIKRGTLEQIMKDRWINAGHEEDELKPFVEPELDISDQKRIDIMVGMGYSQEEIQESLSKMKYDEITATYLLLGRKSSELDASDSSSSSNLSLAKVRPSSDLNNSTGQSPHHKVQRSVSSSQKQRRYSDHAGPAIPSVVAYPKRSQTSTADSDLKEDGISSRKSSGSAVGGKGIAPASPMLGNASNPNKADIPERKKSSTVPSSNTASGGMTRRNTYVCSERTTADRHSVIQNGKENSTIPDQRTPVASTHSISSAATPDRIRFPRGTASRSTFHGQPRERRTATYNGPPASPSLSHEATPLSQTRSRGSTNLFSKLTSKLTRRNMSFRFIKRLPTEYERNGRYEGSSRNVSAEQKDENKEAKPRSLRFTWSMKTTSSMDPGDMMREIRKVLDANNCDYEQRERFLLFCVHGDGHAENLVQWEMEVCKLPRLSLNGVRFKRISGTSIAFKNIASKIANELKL

[11] = biological target: MAP/microtubule affinity-regulating kinase 3 (Homo sapiens) (UniProt P27448); conditions: at 1 µM
[12] = biological target: T2, MAP/microtubule affinity-regulating kinase 4 (Homo sapiens) (UniProt Q96L34); conditions: at 0.1 µM
T2 sequence (whole entry): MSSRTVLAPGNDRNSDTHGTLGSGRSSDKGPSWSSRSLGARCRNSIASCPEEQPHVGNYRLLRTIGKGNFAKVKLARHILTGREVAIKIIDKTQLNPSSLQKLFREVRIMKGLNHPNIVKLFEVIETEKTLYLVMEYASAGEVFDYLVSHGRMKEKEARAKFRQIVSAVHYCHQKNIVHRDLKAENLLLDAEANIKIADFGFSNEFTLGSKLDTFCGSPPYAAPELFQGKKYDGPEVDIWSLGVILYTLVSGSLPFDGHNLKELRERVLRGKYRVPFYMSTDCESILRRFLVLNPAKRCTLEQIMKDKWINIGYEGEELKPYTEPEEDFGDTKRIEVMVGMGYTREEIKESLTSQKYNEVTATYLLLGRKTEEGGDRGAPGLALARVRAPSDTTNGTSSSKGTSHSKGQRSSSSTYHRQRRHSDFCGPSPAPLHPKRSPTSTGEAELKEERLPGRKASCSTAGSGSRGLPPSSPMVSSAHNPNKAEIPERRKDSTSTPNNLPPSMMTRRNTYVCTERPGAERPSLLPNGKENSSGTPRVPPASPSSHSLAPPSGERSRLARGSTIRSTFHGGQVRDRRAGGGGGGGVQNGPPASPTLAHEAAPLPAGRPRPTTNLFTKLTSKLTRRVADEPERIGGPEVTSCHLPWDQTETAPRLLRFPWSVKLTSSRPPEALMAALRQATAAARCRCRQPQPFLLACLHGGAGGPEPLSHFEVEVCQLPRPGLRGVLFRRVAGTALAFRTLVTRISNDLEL

[13] = biological target: T2, MAP/microtubule affinity-regulating kinase 4 (Homo sapiens); conditions: at 1 µM
[14] = biological target: Maternal embryonic leucine zipper kinase (Homo sapiens) (UniProt Q14680); conditions: at 0.1 µM
Chain of Maternal embryonic leucine zipper kinase (Homo sapiens) (Q14680 whole entry, looked up): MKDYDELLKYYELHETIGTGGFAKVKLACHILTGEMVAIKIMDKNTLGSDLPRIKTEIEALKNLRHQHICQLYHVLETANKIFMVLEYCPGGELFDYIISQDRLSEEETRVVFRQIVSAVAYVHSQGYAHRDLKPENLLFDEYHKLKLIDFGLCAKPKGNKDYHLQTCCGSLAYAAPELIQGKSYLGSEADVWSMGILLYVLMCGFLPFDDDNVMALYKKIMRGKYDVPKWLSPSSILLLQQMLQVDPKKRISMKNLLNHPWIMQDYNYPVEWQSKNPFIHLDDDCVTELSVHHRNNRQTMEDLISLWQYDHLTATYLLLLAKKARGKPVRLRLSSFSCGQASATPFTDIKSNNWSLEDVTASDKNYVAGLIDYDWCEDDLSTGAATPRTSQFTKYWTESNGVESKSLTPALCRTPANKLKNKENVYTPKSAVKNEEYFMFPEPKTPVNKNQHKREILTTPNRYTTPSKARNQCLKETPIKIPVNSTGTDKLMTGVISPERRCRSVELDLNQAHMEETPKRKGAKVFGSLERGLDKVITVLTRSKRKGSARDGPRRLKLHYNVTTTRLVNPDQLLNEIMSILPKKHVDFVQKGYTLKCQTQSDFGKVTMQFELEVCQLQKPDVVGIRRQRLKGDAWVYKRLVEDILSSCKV

[15] = biological target: Maternal embryonic leucine zipper kinase (Homo sapiens) (UniProt Q14680); conditions: at 1 µM
[16] = biological target: MAP kinase-interacting serine/threonine-protein kinase 1 (Homo sapiens) (UniProt Q9BUB5); conditions: at 0.1 µM
Chain of MAP kinase-interacting serine/threonine-protein kinase 1 (Homo sapiens) (Q9BUB5 whole entry, looked up): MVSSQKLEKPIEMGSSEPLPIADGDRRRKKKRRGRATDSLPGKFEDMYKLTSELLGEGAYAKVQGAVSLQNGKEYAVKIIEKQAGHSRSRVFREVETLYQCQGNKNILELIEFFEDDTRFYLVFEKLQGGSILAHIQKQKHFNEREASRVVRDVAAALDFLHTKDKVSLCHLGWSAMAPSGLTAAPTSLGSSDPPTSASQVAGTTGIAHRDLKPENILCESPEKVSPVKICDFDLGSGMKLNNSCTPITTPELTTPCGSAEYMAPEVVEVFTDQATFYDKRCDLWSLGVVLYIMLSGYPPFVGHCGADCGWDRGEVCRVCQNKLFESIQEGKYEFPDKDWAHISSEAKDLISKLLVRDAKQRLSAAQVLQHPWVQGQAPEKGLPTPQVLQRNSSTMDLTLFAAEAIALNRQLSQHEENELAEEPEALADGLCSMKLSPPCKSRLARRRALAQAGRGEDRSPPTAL

[17] = biological target: MAP kinase-interacting serine/threonine-protein kinase 1 (Homo sapiens) (UniProt Q9BUB5); conditions: at 1 µM
[18] = biological target: MAP kinase-interacting serine/threonine-protein kinase 2 (Homo sapiens) (UniProt Q9HBH9); conditions: at 0.1 µM
Chain of MAP kinase-interacting serine/threonine-protein kinase 2 (Homo sapiens) (Q9HBH9 whole entry, looked up): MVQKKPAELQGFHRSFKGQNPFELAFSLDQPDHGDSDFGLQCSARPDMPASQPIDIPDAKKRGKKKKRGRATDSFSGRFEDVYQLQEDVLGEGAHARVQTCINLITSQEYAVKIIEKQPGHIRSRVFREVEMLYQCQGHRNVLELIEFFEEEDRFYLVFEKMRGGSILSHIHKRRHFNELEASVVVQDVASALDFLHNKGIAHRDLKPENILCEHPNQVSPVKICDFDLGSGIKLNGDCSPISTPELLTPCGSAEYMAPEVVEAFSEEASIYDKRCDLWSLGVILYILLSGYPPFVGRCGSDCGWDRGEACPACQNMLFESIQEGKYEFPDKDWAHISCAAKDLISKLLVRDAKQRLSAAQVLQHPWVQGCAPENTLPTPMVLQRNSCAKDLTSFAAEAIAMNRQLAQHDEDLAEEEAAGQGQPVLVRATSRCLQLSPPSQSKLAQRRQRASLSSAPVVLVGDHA

[19] = biological target: MAP kinase-interacting serine/threonine-protein kinase 2 (Homo sapiens) (UniProt Q9HBH9); conditions: at 1 µM
[20] = biological target: Serine/threonine-protein kinase MARK2 (Homo sapiens) (UniProt Q7KZI7); conditions: at 0.1 µM;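 further: mean percent inhibition of PAR-1Balpha kinase activity, reported from the GSK PKIS screen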
Chain of Serine/threonine-protein kinase MARK2 (Homo sapiens) (Q7KZI7 whole entry): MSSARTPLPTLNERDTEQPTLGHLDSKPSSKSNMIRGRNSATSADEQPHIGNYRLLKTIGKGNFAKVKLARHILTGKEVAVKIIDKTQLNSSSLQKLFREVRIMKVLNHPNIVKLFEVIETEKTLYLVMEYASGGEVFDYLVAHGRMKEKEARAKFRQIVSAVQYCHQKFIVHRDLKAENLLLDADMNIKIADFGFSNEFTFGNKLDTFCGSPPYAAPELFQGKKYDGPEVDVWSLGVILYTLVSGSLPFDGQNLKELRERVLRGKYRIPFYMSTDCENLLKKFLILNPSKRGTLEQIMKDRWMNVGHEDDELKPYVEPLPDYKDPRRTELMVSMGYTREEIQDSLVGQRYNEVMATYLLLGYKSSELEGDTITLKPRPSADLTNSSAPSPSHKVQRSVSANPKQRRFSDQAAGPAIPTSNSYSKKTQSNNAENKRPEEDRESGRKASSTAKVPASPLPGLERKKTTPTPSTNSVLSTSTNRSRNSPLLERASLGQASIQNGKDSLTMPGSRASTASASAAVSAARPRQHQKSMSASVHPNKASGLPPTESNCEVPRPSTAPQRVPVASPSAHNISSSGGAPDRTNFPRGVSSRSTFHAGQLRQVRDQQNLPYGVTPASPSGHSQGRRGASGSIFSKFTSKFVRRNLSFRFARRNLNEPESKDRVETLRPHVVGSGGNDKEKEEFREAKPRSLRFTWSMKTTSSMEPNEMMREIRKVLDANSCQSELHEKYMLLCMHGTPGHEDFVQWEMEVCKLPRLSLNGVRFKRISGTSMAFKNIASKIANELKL

Row | SMILES | inhibition [1] [%] | inhibition [2] [%] | inhibition [3] [%] | inhibition [4] [%] | inhibition [5] [%] | inhibition [6] [%] | inhibition [7] [%] | inhibition [8] [%] | inhibition [9] [%] | inhibition [10] [%] | inhibition [11] [%] | inhibition [12] [%] | inhibition [13] [%] | inhibition [14] [%] | inhibition [15] [%] | inhibition [16] [%] | inhibition [17] [%] | inhibition [18] [%] | inhibition [19] [%] | inhibition [20] [%]
1 | COc1cc2ncn(-c3cc(O[C@@H](C)c4ccccc4Cl)c(C(N)=O)s3)c2cc1OC | 8.9 | -1.19 | 3.6 | 5.43 | 5 | 9.03 | 10.9 | 4.26 | 9.07 | 4.06 | 8.06 | 2.88 | 7.69 | 4.41 | 9.71 | 1.25 | 2.74 | -0.9 | 7.84 | 1.49
2 | Cc1nn(C)c2cc(N(C)c3ccnc(Nc4cccc(S(N)(=O)=O)c4)n3)ccc12 | 8.09 | 0.57 | 0.12 | 3.83 | 3.29 | 8.73 | 11 | 3.07 | 4.05 | 0.92 | -2.37 | 1.36 | 0.82 | 4.84 | 5 | 1.93 | 6.83 | 2.38 | 7.27 | -0.09
3 | Nc1nc(-c2ccc3c(c2)C(=Cc2cc(Br)c(O)c(Br)c2)C(=O)N3)cs1 | -4.53 | -3.76 | -0.78 | -1.56 | -1.55 | -1.77 | -1.51 | 0.42 | 1.58 | -0.72 | -2.49 | 0.78 | 1.73 | 0.07 | 5.36 | -1.04 | 7.91 | 0.49 | 10.6 | 0
4 | CS(=O)(=O)CCNCc1ccc(-c2ccc3ncnc(Nc4ccc(OCc5cccc(F)c5)c(C(F)(F)F)c4)c3c2)o1 | 12.3 | 3.73 | 0.98 | 4.67 | 4.5 | 10 | 11.2 | 3.68 | 3.33 | 1.95 | -2.72 | 1.59 | -0.39 | 4.21 | 3.14 | 3.81 | 9.5 | 3.07 | 10.4 | 2.7
5 | CC1=C(C(=O)Nc2ccc3[nH]ncc3c2)C(c2ccc3ccccc3c2)CC(=O)N1 (stereo not given) | 0.51 | 0.76 | -1.57 | 0.66 | 0.45 | 0.74 | 2.13 | 1.86 | 3.48 | 0.58 | 4.13 | 0.19 | 1.73 | 3.7 | 6.22 | 3.03 | 5.77 | 1.21 | 3.81 | -0.71
6 | CCn1c(-c2nonc2N)nc2c(N3CCCC3)nccc21 | 0.8 | -6.15 | 4.26 | -1.28 | -1.63 | -0.94 | -1.73 | 0.71 | 2.75 | 1.92 | -0.19 | 2.01 | 3.21 | 0.66 | 6.1 | -0.54 | 5.25 | -1.08 | 1.33 | 2.95
